The results in this text go back to PubChem BioAssay.

For part of these data: Measured potencies and affinities stand elsewhere. Activity calls are given as the source filed them. Unless noted, the rule behind the calls is not given here.

Assay [1] deals with Cell division control protein 42 homolog (Homo sapiens) (UniProt P60953). Briefly: activated mutant Cdc42 GTP-binding inhibitors, dose response, biochemical, multiplex bead flow cytometry, Bodipy-FL-GTP (AID 1333;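 active = fitted half-maximal concentration within the tested dose range, moderate curve steepness, a statistically real signal drop, and little compound fluorescence or tag-binding interference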).
For assay [2] the target is unchanged. Briefly: wildtype Cdc42 GTP-binding inhibitors, dose response, biochemical, multiplex bead flow cytometry, Bodipy-FL-GTP (AID 1334;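 active = fitted half-maximal concentration within the tested range, moderate curve steepness, significant signal drop, and little compound fluorescence or bead-linkage interference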). The note with it: bead-based flow cytometry, Bodipy-FL-GTP binding to GST-Cdc42; at 100 µM (top of the series) unless noted.
Assay [3] deals with GTPase HRas (Homo sapiens) (UniProt P01112). The experiment in a line: inhibitors of GTP binding to wildtype Ras, dose response, biochemical, multiplex bead flow cytometry (AID 1335;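 active = fitted half-maximal concentration within 10 nM to 100 µM, steepness 0.5 to 2, significant signal drop, low assay interference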). The note with it: bead-based flow cytometry, Bodipy-GTP binding to GST-Ras; at 100 µM (top of the series) unless noted. (Flow cytometry measures light scatter and fluorescence of single cells or particles in a stream.)

Assay [4] concerns Ras-related protein Rab-7a (dog), GTP binding. The experiment in a line: Rab7 GTP binding inhibitors, potency, dose response, biochemical, wildtype, multiplex bead flow cytometry (AID 1336).
Assay [5] addresses Ras-related C3 botulinum toxin substrate 1 (Homo sapiens) (UniProt P63000). The experiment in a line: wildtype Rac1 GTP binding inhibitors, dose response, biochemical, multiplex bead flow cytometry (AID 1340;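 active = dose curve with midpoint inside tested range, moderate steepness, plateau gap beyond fit error, low compound glow and bead-link interference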). The following applies: GST-Rac1 beads, Bodipy-FL-GTP binding; at 100 µM (top of the series) unless noted.
The target in assay [6] is GTPase HRas (Homo sapiens) (UniProt P01112). Briefly: activated Ras mutant GTP binding inhibitors, dose response, biochemical, multiplex bead flow cytometry (AID 1341;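 active = dose-response curve with midpoint inside the tested range, moderate steepness, significant amplitude and little compound fluorescence or bead-attachment interference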;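 note: GST-tagged constitutively activated Ras mutant immobilized on beads and multiplexed with other GTPases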).

Sequence of Cell division control protein 42 homolog (Homo sapiens) (P60953 whole entry, looked up): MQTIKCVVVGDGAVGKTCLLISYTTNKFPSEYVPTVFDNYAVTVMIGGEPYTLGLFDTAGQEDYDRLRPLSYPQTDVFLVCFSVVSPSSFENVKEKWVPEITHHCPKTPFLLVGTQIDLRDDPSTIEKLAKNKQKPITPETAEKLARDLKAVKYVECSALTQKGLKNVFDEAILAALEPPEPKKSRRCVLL
Sequence of GTPase HRas (Homo sapiens) (P01112 whole entry, looked up): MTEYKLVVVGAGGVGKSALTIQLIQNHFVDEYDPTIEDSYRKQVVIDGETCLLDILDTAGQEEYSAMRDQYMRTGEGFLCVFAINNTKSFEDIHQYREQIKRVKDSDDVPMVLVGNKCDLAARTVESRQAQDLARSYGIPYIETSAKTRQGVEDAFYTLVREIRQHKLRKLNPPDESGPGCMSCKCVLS

For `O=C(Nc1cccc2ccccc12)c1cnccn1`, the result in assay [1], in assay [4] and in assay [6] was inactive. Further, in assay [2], the fluorescence, percent of control (lower = inhibition) stood at 85.4%. Also, the GTP binding, percent of control in assay [3] came to 156%. In assay [5], this compound displayed a GTP binding signal, raw median fluorescence (lower = inhibition) (MCF (arbitrary fluorescence units)) of 181.
As for `COc1ccc(C(=O)NC(=S)N2CC(C)OC(C)C2)cc1` (stereo not given), the compound was classed as inactive in assay [1], in assay [4] and in assay [6]. For the same compound, the fluorescence, percent of control (lower = inhibition) in assay [2] was found to be 54.3%. Also, the GTP binding, percent of control in assay [3] was 68.1%. In assay [5], this compound showed a GTP binding signal, raw median fluorescence (lower = inhibition) (MCF (arbitrary fluorescence units)) of 216.
`CC(C)c1nc2oc3c(=O)[nH]cnc3c2c2c1CCC2`: the result in assay [1], in assay [4] and in assay [6] was inactive. For the same compound, the fluorescence, percent of control (lower = inhibition) in assay [2] worked out at 80%. Besides, the GTP binding, percent of control in assay [3] stood at 108%. In addition, in assay [5], the GTP binding signal, raw median fluorescence (lower = inhibition) (MCF (arbitrary fluorescence units)) amounted to 138.
As to `Cc1ccc(NC(=S)Nc2ccc3nc(-c4ccccn4)c(-c4ccccn4)nc3c2)cc1C`, the compound was called inactive in assay [1], in assay [4] and in assay [6]. The fluorescence, percent of control (lower = inhibition) in assay [2] stood at 53.7%. This compound also registered a GTP binding, percent of control in assay [3] of 69%. This compound also returned a GTP binding signal, raw median fluorescence (lower = inhibition) (MCF (arbitrary fluorescence units)) in assay [5] of 0.
Take `O=C(O)c1cccnc1SCc1cccc(Cl)c1`: the compound was called inactive in assay [1], in assay [4] and in assay [6]. The fluorescence, percent of control (lower = inhibition) in assay [2] worked out at 102%. This compound yielded a GTP binding, percent of control in assay [3] of 117%. The GTP binding signal, raw median fluorescence (lower = inhibition) (MCF (arbitrary fluorescence units)) in assay [5] turned out to be 79.9.
Regarding `COc1ccc(/C=N/NC(=S)Nc2cc(S(=O)(=O)N3CCOCC3)ccc2N2CCOCC2)cc1O`, the compound was classed as inactive in assay [1], in assay [4] and in assay [6]. The fluorescence, percent of control (lower = inhibition) in assay [2] amounted to 65.8%. Further, in assay [3], the GTP binding, percent of control stood at 80.8%. In assay [5], the GTP binding signal, raw median fluorescence (lower = inhibition) (MCF (arbitrary fluorescence units)) was 0.
With `Cc1ccc(NC(=O)Nc2ccnc(-c3cccnc3)n2)cc1`, the call in assay [1], in assay [4] and in assay [6] was inactive. Moreover, the fluorescence, percent of control (lower = inhibition) in assay [2] was found to be 36.6%. Besides, the GTP binding, percent of control in assay [3] came out at 73.3%. In assay [5], this compound returned a GTP binding signal, raw median fluorescence (lower = inhibition) (MCF (arbitrary fluorescence units)) of 162.
As for `Cc1ccc(NC(=O)CS(=O)(=O)c2c[nH]c3ccccc23)c(C)c1`, the compound was classed as inactive in assay [1], in assay [4] and in assay [6]. In addition, the fluorescence, percent of control (lower = inhibition) in assay [2] stood at 46%. In addition, the GTP binding, percent of control in assay [3] is 62.9%. This compound yielded a GTP binding signal, raw median fluorescence (lower = inhibition) (MCF (arbitrary fluorescence units)) in assay [5] of 184.
`N=c1oc2ccc3ccccc3c2cc1-c1nc(-c2ccccc2)cs1`: the outcome in assay [1], in assay [4] and in assay [6] was inactive. Besides, the fluorescence, percent of control (lower = inhibition) in assay [2] stood at 32.3%. The compound further displayed a GTP binding, percent of control in assay [3] of 75%. In assay [5], this compound displayed a GTP binding signal, raw median fluorescence (lower = inhibition) (MCF (arbitrary fluorescence units)) of 209.
Turning to `Cc1ccc(/C=N/N(C)C2=NS(=O)(=O)c3ccccc32)o1`, the result in assay [1], in assay [4] and in assay [6] was inactive. Moreover, the fluorescence, percent of control (lower = inhibition) in assay [2] came to 27.1%. The GTP binding, percent of control in assay [3] was determined as 57.3%. Besides, the GTP binding signal, raw median fluorescence (lower = inhibition) (MCF (arbitrary fluorescence units)) in assay [5] came to 132.
`COc1cc(NS(=O)(=O)c2ccc(NC(=O)/C=C/c3cccc([N+](=O)[O-])c3)cc2)ncn1`: the compound was called inactive in assay [1], in assay [4] and in assay [6]. For the same compound, in assay [2], the fluorescence, percent of control (lower = inhibition) stood at 29.8%. In assay [3], this compound showed a GTP binding, percent of control of 77.7%. Further, the GTP binding signal, raw median fluorescence (lower = inhibition) (MCF (arbitrary fluorescence units)) in assay [5] was found to be 191.
On to `O=C(NCc1cccs1)c1cccn2c(=O)c3sccc3nc12`, for which the compound was called inactive in assay [1], in assay [4] and in assay [6]. For the same compound, the fluorescence, percent of control (lower = inhibition) in assay [2] stood at 32.6%. The compound further had a GTP binding, percent of control in assay [3] of 69.2%. The compound further yielded a GTP binding signal, raw median fluorescence (lower = inhibition) (MCF (arbitrary fluorescence units)) in assay [5] of 138.
`COc1ccc(-c2c(C)[nH]n3c(=O)c(Cc4ccccc4)c(C)nc23)cc1`: the compound was classed as inactive in assay [1], in assay [4] and in assay [6]. Also, in assay [2], the fluorescence, percent of control (lower = inhibition) worked out at 33.9%. The same compound returned a GTP binding, percent of control in assay [3] of 79%. The compound further registered a GTP binding signal, raw median fluorescence (lower = inhibition) (MCF (arbitrary fluorescence units)) in assay [5] of 217.
For the compound `CCOCCCNc1nc(=S)[nH]c2cc(OC)c(OC)cc12`, the outcome in assay [1], in assay [4] and in assay [6] was inactive. For the same compound, the fluorescence, percent of control (lower = inhibition) in assay [2] was 60.4%. The GTP binding, percent of control in assay [3] turned out to be 99.7%. Moreover, the GTP binding signal, raw median fluorescence (lower = inhibition) (MCF (arbitrary fluorescence units)) in assay [5] stood at 111.
Consider `CCCC(=O)c1ccc(N2CCOCC2)c(F)c1`, for which the result in assay [1], in assay [4] and in assay [6] was inactive. The fluorescence, percent of control (lower = inhibition) in assay [2] was found to be 48.4%. In assay [3], this compound gave a GTP binding, percent of control of 65.7%. The GTP binding signal, raw median fluorescence (lower = inhibition) (MCF (arbitrary fluorescence units)) in assay [5] amounted to 212.
